LGR2 antag: Drosophila LGR2 receptor signaling inhibition; inhibition, % at 9.99 µM; AID 720647; 380,000 compounds, 0.35% hits; HEK293 LGR2, CRE-luciferase, bursicon-stimulated, 4 h;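 active = drop in luminescence signal, shown as inhibition above about 50% in the replicate tests, limit read from the data, passing the limit was not always enough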;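 note: agonist challenge used bursicon conditioned medium at about half maximal strength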
EWS-Fli block: EWS/Fli transcriptional activity inhibition; A673 NR0B1-luciferase reporter, viability-normalised; inhibition, % at 12.6 µM; 350,000 compounds, 0.67% hits; AID 651661;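 active = mean inhibition of at least 50% after viability correction, with every replicate also passing that limit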;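 note: firefly luciferase signal divided by Alamar Blue viability fluorescence both relative to DMSO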
TROY NFkB inh: inhibitors of TROY-dependent NF-kB signaling. Q293 LMP1-TROYcd NF-kB luciferase reporter, 4 h. inhibition, % at 10 µM. 360,000 compounds, 0.98% hits. AID 1347056;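 active = compounds whose plate-normalised and pattern-corrected inhibition of the luciferase reporter signal at the single screening dose is 50% or more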
TWEAK-Fn14 inh: inhibitors of TWEAK-Fn14 interaction signaling | AID 1159606 | 360,000 compounds, 2% hits | TWEAK-stimulated Fn14 reporter cells, luciferase luminescence, 8 h | inhibition, % at 10 µM; in the data active = inhibition above about 50%
PAX8 reporter: lowers PAX8-driven luciferase in RMG-I cells; 360,000 compounds, 1.2% hits; AID 652154; inhibition, % at 12.6 µM; RMG-I TPO-luciferase reporter, SteadyGlo, 24 h;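 active = mean replicate inhibition at least 60% with every replicate also reaching 60%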;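 note: luciferase light reporting Pax8 driven TPO promoter activity; plate controls were median of neutral control wells for no effect and mitoxantrone controls for full effect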
Starred values were filed as active, the others as inactive; ? = inconclusive; . = no result shown. Only some compounds are listed: those with a hit (about 2.8% of all), similar ones and a draw of the others.

SMILES	LGR2 antag	EWS-Fli block	TROY NFkB inh	TWEAK-Fn14 inh	PAX8 reporter
C[C@@H]1CN([C@@H](C)CO)C(=O)c2cc(NC(=O)CCCN(C)C)ccc2O[C@@H](C)CCCCO[C@H]1CN(C)Cc1ccc(C(F)(F)F)cc1	-1	9	.	.	.
Cc1noc(C)c1S(=O)(=O)Nc1ccc2c(c1)CC(=O)N([C@H](C)CO)C[C@H](C)[C@H](CN(C)Cc1ccc(C(=O)O)cc1)O2	5	-1	.	.	-32
Cc1ccc(-n2nnc(-c3cccnc3)n2)cc1	-62	-92	-47	2	-216
Fc1ccc(-c2nnc(NC3=NCCCCC3)o2)cc1	.	.	77*	99*	.
C[C@@H]1CCCCO[C@@H](CN(C)S(=O)(=O)c2ccc(F)cc2)[C@@H](C)CN([C@H](C)CO)C(=O)c2cc(NS(=O)(=O)c3ccccc3)ccc2O1	1	-1	.	.	-36
Cc1noc(C)c1NC(=O)Nc1ccc2c(c1)C(=O)N([C@H](C)CO)C[C@H](C)[C@H](CN(C)Cc1ccncc1)OCCCC[C@H](C)O2	-5	-12	.	.	0
C[C@H](CO)N1C[C@H](C)[C@@H](CN(C)C(=O)CCN(C)C)OCc2ccccc2-c2c(n(C)c3ccccc23)C1=O	-23	-4	.	.	65*
COc1cc(OC)cc(C2=Cc3ccc(OC)cc3C(CC(C)=O)N2c2ccc(-c3cccs3)cc2)c1 (configuration not stated)	10	11	-16	-6	53
CCOc1ccc(C=NNC(=O)c2ccc(-n3cnnn3)cc2)cc1	28	-8	13	56*	1
Cc1ccc(N/C=C/C(=O)c2cccs2)cc1	75*	59*	55*	81*	25
COC(=O)c1nc(NNC(=O)c2ccccc2)sc1-c1ccccc1	-11	4	-6	82*	-14
CCN(C[C@@H]1[C@@H](c2ccc(C3=CCCCC3)cc2)[C@@H](CO)N1C(C)=O)C(C)=O	-12	5	.	.	.
C[C@@H]1CN([C@H](C)CO)C(=O)c2cc(NC(=O)Nc3ccc(F)cc3)ccc2O[C@@H]1CN(C)C(=O)Nc1cccc2ccccc12	5	9	.	.	70*
Cn1c(N=Nc2ccc(N3CCOCC3)cc2)[n+](C)c2ccccc21	-35	-26	70*	45	-19
Cc1ccccc1S(=O)(=O)N1C[C@@H](O)COC[C@H]2O[C@H](CC(=O)N3CCCCC3)CC[C@@H]21	-6	-7	.	.	0
FC(F)(F)c1nc2nc(Cl)c(Cl)nc2[nH]1	5	-4	4	9	8
Cc1onc(-c2c(F)cccc2Cl)c1C(=O)Nc1ccc(S(=O)(=O)N2CCOCC2)cc1	15	-11	7	4	13
COc1ccc(-c2cnnc(N/N=C/c3ccc(-c4ccc([N+](=O)[O-])cc4)o3)n2)cc1	-5	53*	-1	33	12
C=CCC[C@H](Cc1ccc(F)cc1)C(=O)OC[C@@H](NC(=O)[C@@H](CC=C)CC(=O)N[C@@H](CO)Cc1ccccc1)C(C)(C)C	39	11	27	28	108*
Cc1c(O)ccc(/C(Cc2ccc3ccccc3n2)=N\O)c1O	.	.	20	25	3
CCOc1cc(C(=O)Nc2cc(C)ccn2)cc(OCC)c1OCC	.	.	-2	15	.
CCCc1cc(=O)oc2c3c(cc(OCC(=O)N[C@@H](C)C(=O)O)c12)OC(C)(C)CC3	-9	6	-5	6	7
Cc1ccc(OCC(=O)NNc2c3ccccc3nc3ccccc23)cc1	1	15	5	72*	8
COC(=O)c1ccc(-c2nc(-c3cccs3)no2)cc1	84*	58*	64*	92*	-56
COc1ccc2nc(N3CCCCC3)c(/C=C3\SC(=S)NC3=O)cc2c1	5	11	64*	21	-24
SMILES	LGR2 antag	EWS-Fli block	TROY NFkB inh	TWEAK-Fn14 inh	PAX8 reporter
O=[N+]([O-])c1ccc(Sc2cccc3cccnc23)c([N+](=O)[O-])c1	37	-33	25	64*	.
COc1ccc(S(=O)(=O)Nc2ccc3c(c2)C(=O)N([C@H](C)CO)C[C@H](C)[C@H](CN(C)C(=O)Nc2ccc(F)cc2)O3)cc1	14	1	.	.	0
COc1ccc(CN(C)C[C@H]2Oc3ccc(NS(C)(=O)=O)cc3C(=O)N([C@@H](C)CO)C[C@H]2C)cc1	-1	1	.	.	10
CC(=O)Nc1ccc(NC(=O)c2nc(S(=O)(=O)Cc3cccc(C)c3)ncc2Cl)cc1	-39	61*	75*	70*	91*
Nc1nnnn1/N=C/C=C/c1ccccc1	2	.	-30	-21	.
O=C(C1CC1)N1CCCCN2[C@H](CO)[C@H](c3ccc(C#CC4(O)CCCC4)cc3)[C@H]2C1	.	-17	.	.	-13
COc1ccc(C(=O)Nn2c(C)nc3ccccc3c2=O)cc1OC	8	-17	59*	-8	-2
CO[C@H]1CN(C)C(=O)c2ccc(NC(=O)C3CCCCC3)cc2OC[C@H](C)N(C(=O)c2ccccc2)C[C@@H]1C	13	3	.	.	11
O=C(Oc1ccc(/C=N/Nc2ccccc2)cc1)c1ccccc1	.	.	-33	-9	12
CC(C)NC(=O)N[C@H]1CC[C@@H](CCNC(=O)C2CCC2)O[C@H]1CO	4	-2	.	.	6
Cc1ccc(S(=O)(=O)N(C)C[C@H]2OCCCC[C@H](C)Oc3ccc(N(C)C)cc3C(=O)N([C@H](C)CO)C[C@H]2C)cc1	-3	-10	.	.	20
CO[C@@H]1CN(C)C(=O)c2ccc(NC(=O)c3cc(C)on3)cc2OC[C@H](C)N(CC2CC2)C[C@@H]1C	9	-5	.	.	-4
CCCCCCCCn1c2c(c(=N)c3ccccc31)CCC2	?	42	47	71*	80*
CCOc1cc(/C=C2\COc3ccccc3C2=O)cc(Br)c1OCC(=O)N(C)C	-1	63*	79*	70*	10
O=C(Cc1csc(Nc2nc(=S)[nH]c3ccccc23)n1)NCCCN1CCN(c2ccccc2F)CC1	26	44	25	5	65*
O=C(CSc1cn(CCNC(=O)c2ccc3ccccc3c2)c2ccccc12)NCc1ccco1	16	-32	42	60*	25
Cc1cccc(S(=O)(=O)N2CCCCN3[C@H](CO)[C@@H](c4ccc(C#CC(C)C)cc4)[C@H]3C2)c1	21	0	.	.	24
C[C@H](CO)N1C[C@H](C)[C@H](CN(C)Cc2ccccc2)OCc2ccccc2-c2ccccc2C1=O	0	70*	.	.	.
Cn1c(C(=O)Nc2ccccc2)cc2sccc21	.	.	-40	12	.
O=C(CSc1nnc(NC2CCCCC2)s1)Nc1ccc2c(c1)C(=O)c1ccccc1C2=O	-58	-68	-33	19	-204
Cc1cc[n+](CC(=O)c2ccc(NC(=O)c3ccccc3)cc2)c2ccccc12	.	22	5	13	80*
Cc1ccc(-c2cc(C(=O)Nc3ccc(S(=O)(=O)Nc4cc(C)on4)cc3)c3ccccc3n2)c(C)c1	.	.	4	-4	.
CN(C)S(=O)(=O)c1ccc(C(=O)Nc2nnc(SCC(=O)NCC3CCCO3)s2)cc1 (configuration not stated)	21	.	-26	-1	-46
